Laboratory results published in PubChem BioAssay (NCATS).
Results filed as inconclusive are left out. Activity calls are given as the source filed them. Calls follow the shape of the dose curve; as a rule, active = well fitted curve in the direction sought with a large enough effect; inconclusive = small, poorly fitted or top-dose-only effect, or another doubt; inactive = no such curve, though single readings can be large; an effect the other way counts as inactive or inconclusive.

Experiments:
[1] = HEK293 18hr Apoptosis Induction qHTS against the NCATS CANVASS Library (AID 1347357)
In short: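 Luminescent caspase-3/7 signal is measured in HEK293 cells exposed for 18 hours to an 11-point concentration series; doxorubicin serves as the plate control.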

[2] = HPAF-II 12hr Apoptosis Induction qHTS against the NCATS CANVASS Library (AID 1347358)
In short: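 HPAF-II cells (500/well, DMEM + 10% FBS) were exposed to compounds for 12 hours at 37 degrees C. Caspase-3/7 activity was then read by Caspase-Glo 3/7 luminescence after 15 min at room temperature.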

[3] = HEK293 24hr Apoptosis Induction qHTS against the NCATS CANVASS Library (AID 1347359)
In short: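 HEK293 cells, 500 per well, exposed to an 11-point compound series for 24 hours at 37 degrees C. Caspase 3/7 activity read by Caspase-Glo luminescence (DEVD substrate) after 15 min at room temperature.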

[4] = HPAF-II 18hr Apoptosis Induction qHTS against the NCATS CANVASS Library (AID 1347360)
In short: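 Apoptosis was scored as caspase-3/7 activity in HPAF-II pancreatic cancer cells treated 18 hours with an 11-point concentration series.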

[5] = HEK293 12hr Apoptosis Induction qHTS against the NCATS CANVASS Library (AID 1347361)
In short: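 Apoptosis in HEK293 was scored as caspase-3/7 luminescence following 12 h treatment with a compound concentration series in qHTS format.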

[6] = test system: NAD(P)H diaphorase (Clostridium kluyveri); assay: Diaphorse counterscreen qHTS: Assay Interference Panel against the NCATS CANVASS Library (AID 1347362)
In short: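 Clostridium kluyveri diaphorase in PBS + 0.01% Tween-20 preincubated 15 min with compounds. Resazurin and NADH then added for 5 min at room temperature in the dark; resorufin fluorescence read (ex 525, em 598).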

[7] = target: Luciferin 4-monooxygenase (Photinus pyralis) (UniProt P08659); assay: Firefly luciferase counterscreen qHTS: Assay Interference Panel against the NCATS CANVASS Library (AID 1347363); also: series mostly up to about 57 µM
In short: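 Purified P. pyralis luciferase (0.04 ug/mL, 4x reagent) added to Tris-acetate buffer with 0.013 mM D-luciferin, 0.013 mM ATP and 13.3 mM Mg-acetate; compounds preincubated 15 min, then luminescence read after 5 min, RT.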

[8] = KB-3-1 Cancer Cell Toxicity qHTS against the NCATS CANVASS Library (AID 1347366); also: nearly all actives have a fitted effect of over 75% in size
In short: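 Seed KB-3-1 cells at 500/well in DMEM with 10% FBS, add compounds, incubate 72 hr at 37C and 5% CO2, then add CellTiter-Glo and read luminescence after 10 minutes.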

[9] = qHTS for ATAD5 Agonist screened against the NCATS CANVASS Library (AID 1347367);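 also: luciferase reporter driven by ATAD5 which rises upon DNA damage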
In short: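 Step one plated reporter cells and let them acclimate 5hr. Step two pinned compounds with MMS as positive and 0.46% DMSO as negative control. After 16hr incubation, fluorescence viability then luminescence were read.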

[10] = target: Nuclear receptor subfamily 1 group I member 3 (Homo sapiens) (UniProt Q14994); assay: qHTS for Constitutive Androstane Receptor (CAR) Antagonist screened against the NCATS CANVASS Library (AID 1347372);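 also: cells stimulated with 50 nM CITCO agonist so inhibition reflects antagonism; series mostly up to about 46 µM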
In short: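 HepG2 cells stably carrying hCAR and CYP2B6-2.2kb luciferase reporter, 2500 cells/well, compound with 50 nM CITCO agonist for 24hr at 37C. ONE-Glo luminescence measured CAR activity; CellTiter-Fluor read viability.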

[11] = qHTS for Hypoxia signaling pathway (HIF-1) agonists against the NCATS CANVASS Library (AID 1347375)
In short: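 HRE-bla ME-180 cells (beta-lactamase reporter under hypoxia responsive element) in 0.5% dialyzed FBS medium, 5 h at 37C, then compound 17 h, 11-point qHTS series. CCF4-AM FRET substrate 2 h RT; 460/530 nm emission read.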

[12] = 10-beta competent E. coli microbial cell viability qHTS against the NCATS CANVASS Library (AID 1347376); also: series mostly up to about 46 µM
In short: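 10-beta competent E. coli (0.9 OD culture diluted to 0.2 OD) exposed to compounds in an 11-point qHTS series, incubated overnight at 37C, 5% CO2. Viability read as ATP by BacTiter-Glo luminescence after 20 min at room temperature.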

[13] = qHTS for Inflammasome Signaling Inhibitors: IL-1-beta AlphaLISA screen against the NCATS CANVASS Library (AID 1347379);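 also: human THP-1 cells primed with LPS then triggered with ATP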
In short: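 Human THP-1 cells were pretreated 1 hr at 37 °C with compounds (up to 57.5 uM final), then stimulated with LPS (250 ng/mL final) and ATP (1.25 mM final). Secreted IL-1B was read by AlphaLISA after 16 hr.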

[14] = Inflammasome Signaling qHTS Counterscreen: IL-1-beta AlphaLISA counterscreen against the NCATS CANVASS Library (AID 1347381);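 also: cell-free check with purified IL-1β in medium and no THP-1 cells; series mostly up to about 57 µM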
In short: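 To flag interference with the AlphaLISA read-out, a known amount of purified IL-1-beta (4 pg) replaced cell supernatant. Detection used anti-IL-1-beta acceptor beads, biotinylated antibody and streptavidin donor beads at room temperature.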

[15] = Cytotoxicity qHTS for assessment of Hepg2 cells membrane integrity screened against the NCATS CANVASS Library (AID 1347387)
In short: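 HepG2 cells (2000/well) attached overnight at 37C, then received compounds in an 11-point series at 0.59 nM - 46 uM final for 5 hr. LDH release was detected fluorometrically (ex 560/em 590 nm) with CytoTox-ONE reagent after 10 min at room temperature.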

[16] = qHTS for activators of dead-cell proteases activity screened against the NCATS CANVASS Library (AID 1347392);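 also: luminescence from protease leaking out of membrane-damaged cells cleaving impermeant substrate; rising signal means more cytotoxicity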
In short: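 HepG2 cells, 2000/well, attached 18 h at 37C, then exposed to compounds (11-point qHTS) for 5 h. Dead-cell protease release read as luminescence from cell-impermeant AAF-aminoluciferin substrate after 15 min at room temperature.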

[17] = qHTS for ATAD5 Antagonist screened against the NCATS CANVASS Library (AID 1347370);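 also: HEK293T cells carrying an ATAD5 luciferase reporter co-treated with 10 µM 5-fluorouridine; series mostly up to about 46 µM; nearly all actives have a fitted effect of over 65% in size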
In short: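 HEK293T cells with a stably integrated ATAD5-controlled luciferase reporter were exposed to compounds (11-pt) alongside 10 uM 5-fluorouridine as ATAD5 stabilizer for 16hr at 37C. Viability was read by CellTiter-Fluor fluorescence, then ATAD5 by luminescence.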

[18] = J3T Cancer Cell Toxicity qHTS against the NCATS CANVASS Library (AID 1347371)
In short: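 J3T dog glioma cells (500 cells/well) were exposed to compounds in an 11-point series for 72 hr at 37C, 5% CO2. Cytotoxicity was read as ATP content by CellTiterGlo luminescence.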

[19] = target: Nuclear receptor subfamily 1 group I member 3 (Homo sapiens) (UniProt Q14994); assay: qHTS for Constitutive Androstane Receptor (CAR) Agonist screened against the NCATS CANVASS Library (AID 1347373);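 also: every well also contained 1.5 µM PK11195 alongside the test compound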
In short: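 HepG2 cells stably expressing hCAR and a CYP2B6-2.2kb luciferase reporter were treated for 24hr at 37C with compounds (11-point qHTS) in the presence of 1.5uM PK11195. Reporter activation was read by ONE-Glo luminescence.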

[20] = Viability qHTS for inhibitors of the SERCaMP assay screened against the NCATS CANVASS Library (AID 1347400); also: series mostly up to about 92 µM; nearly all actives have a fitted effect of over 70% in size
In short: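 SH-SY5Y-GLuc SERCaMP MJH297-derived cells (1000 cells/well) were pre-incubated 4 h at 37C, then exposed to compounds for 48 h. Viability was read as CellTiter-Glo luminescence; bortezomib served as positive control.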

Measured: Potency

Chain of Nuclear receptor subfamily 1 group I member 3 (Homo sapiens) (Q14994 whole entry, looked up): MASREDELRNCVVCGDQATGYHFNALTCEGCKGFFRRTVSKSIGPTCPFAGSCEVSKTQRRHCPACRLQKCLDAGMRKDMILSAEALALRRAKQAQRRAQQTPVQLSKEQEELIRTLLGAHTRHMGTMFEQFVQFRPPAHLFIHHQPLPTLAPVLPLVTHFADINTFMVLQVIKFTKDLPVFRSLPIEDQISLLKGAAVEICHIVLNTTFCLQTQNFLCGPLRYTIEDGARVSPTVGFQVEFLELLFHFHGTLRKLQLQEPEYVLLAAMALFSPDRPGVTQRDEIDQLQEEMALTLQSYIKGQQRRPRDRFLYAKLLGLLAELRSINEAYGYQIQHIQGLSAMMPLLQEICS
Chain of Luciferin 4-monooxygenase (Photinus pyralis) (P08659 whole entry, looked up): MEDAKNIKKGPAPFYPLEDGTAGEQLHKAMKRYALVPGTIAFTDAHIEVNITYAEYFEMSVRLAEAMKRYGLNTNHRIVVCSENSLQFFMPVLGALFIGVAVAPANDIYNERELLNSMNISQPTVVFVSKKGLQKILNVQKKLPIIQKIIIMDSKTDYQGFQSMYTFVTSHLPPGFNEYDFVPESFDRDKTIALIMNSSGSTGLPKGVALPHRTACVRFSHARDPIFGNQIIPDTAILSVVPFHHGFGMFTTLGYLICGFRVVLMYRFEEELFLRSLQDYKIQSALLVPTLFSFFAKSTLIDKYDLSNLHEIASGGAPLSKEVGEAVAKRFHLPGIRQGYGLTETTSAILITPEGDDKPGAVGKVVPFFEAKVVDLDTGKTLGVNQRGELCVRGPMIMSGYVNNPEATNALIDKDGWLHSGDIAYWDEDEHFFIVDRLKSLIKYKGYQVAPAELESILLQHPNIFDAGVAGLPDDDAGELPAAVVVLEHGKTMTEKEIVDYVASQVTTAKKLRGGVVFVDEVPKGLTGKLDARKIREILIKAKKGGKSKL

C=C[C@]1(C)CC[C@@H]([C@H](C)C(=O)/C=C/C(C)(C)O)O1
not listed: [17] | [18] | [19] | [20]
inactive: all other assays above

CC(CCC[C@]1(C)C(=O)C=C[C@@]23C[C@]4(C)O[C@@H](C[C@@H]4[C@H]2O)C31)C(=O)O (stereo not given in full)
inactive: all assays above

CC(C)=CCC[C@]1(C)[C@H]2CC(=O)[C@@]3(CO3)[C@@H]1C2
inactive: all assays above

O=Cc1ccc2n1C[C@]1(OC2)O[C@H](CO)[C@@H](O)[C@@H]1O
inactive: all assays above

C=C[C@@]1(C)CC[C@@H]([C@H](C)C(C)=O)O1
inactive: all assays above

C/C=C/[C@H]1[C@H]2C(=O)c3c(O)c(C)c(O)c(C)c3[C@]1(C(=O)O)C(=O)C=C2C
inactive: all assays above

CC(=O)c1c(C)cc2c(c1O)C(=O)c1c(O)cc(O)cc1C2=O
inactive: all assays above

C=C[C@]1(C)CC[C@@H]([C@H](C)C(=O)CC=C(C)C)O1
inactive: all assays above

CCC(C)=C1OC(=O)[C@H](C)[C@H](O)[C@H](Cc2cccnc2)NC(=O)C(NC(=O)c2ncccc2O)C(C)OC1=O (stereo not given in full)
not listed: [6]
inactive: all other assays above

O=c1cc(-c2ccc(O)cc2)oc2cc(O)c([C@@H]3OC(CO)[C@H](O)[C@@H](O)[C@H]3O)c(O)c12 (stereo not given in full)
inactive: all assays above

C[C@@]12CCC[C@@](C)(C(=O)O)[C@H]1CC[C@@]13C[C@@H](CC[C@H]12)[C@](C)(O)C3
inactive: all assays above
